MAPPIT interaction score data for 13 molecules are collected here from the supplement of paper PMC10105736.

± gives the standard deviation of the averaged measurements.

What all share (assay): MAPPIT interaction score (arbitrary units); higher = stronger binary interaction signal, active = hit call of the paper
The target in one test is Eato. Particulars: MAPPIT configuration: N-N; pair source set: Lit-BS-16;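 active = MAPPIT score above the 99th percentile of random reference set scores in the same batch; inactive = at or below it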.
The next test has as its target eIF3m. The settings on record: pair source set: Lit-BM-16.
For a further test, the target named is pnr. Particulars: MAPPIT configuration: N-N; pair source set: DPIM.
For another test, the target named is Fkbp39. The settings on record: pair source set: Lit-BM-16.
For a further test, the target named is Fkbp12. The settings on record: MAPPIT configuration: N-N; pair source set: DPIM.
Another test addresses Elal. The settings on record: MAPPIT configuration: N-N; pair source set: Finley_Y2H.
Another test deals with Fatp3. The settings on record: MAPPIT configuration: N-N; pair source set: Curagen_low_conf.
The next test has as its target EMC2B. Particulars: MAPPIT configuration: N-C; pair source set: Lit-BM-16.
In the next test the target is GILT3. Particulars: MAPPIT configuration: N-N; pair source set: Finley_Y2H.
In the next test the target is Gem2. The settings on record: MAPPIT configuration: N-N; pair source set: Lit-BM-16.
For a further test, the target named is Smn. Particulars: MAPPIT configuration: N-N; pair source set: screen_2.
Another test concerns the target Eglp4. The settings on record: MAPPIT configuration: N-C; pair source set: screen_3.
The target in another test is Faf2. The settings on record: MAPPIT configuration: N-C; pair source set: screen_4.
The target in a further test is RIC-3. The settings on record: MAPPIT configuration: N-C; pair source set: screen_4.
Another test addresses GILT1. Particulars: MAPPIT configuration: N-N; pair source set: Curagen_low_conf.
The next test concerns the target Mad1. The settings on record: MAPPIT configuration: N-N; pair source set: screen_1.
For the next test, the target named is EndoB. The settings on record: MAPPIT configuration: N-N; pair source set: screen_2.
A further test has as its target Fer1HCH. Particulars: MAPPIT configuration: N-N; pair source set: Curagen_low_conf.
Another test deals with mino. Particulars: MAPPIT configuration: N-N; pair source set: Lit-BS-16.
Another test concerns the target FoxP. The settings on record: MAPPIT configuration: N-N; pair source set: Curagen_high_conf.
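Further: HEK293T cells with Epo stimulation, STAT-responsive firefly luciferase reporter, fold induction versus unstimulated cells divided by the larger fold induction of two negative controls lacking either bait or prey.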

B1: eIF3f1 (protein)
chain: MSALNLTVRVHPVVLFQVVDAFERRNADSHRVIGTLLGSVDKGVVEVTNCFCVPHKEHDDQVEAELSYALDMYDLNRKVNSNESVVGWWATGNDVTNHSSVIHEYYARECNNPVHLTVDTSLQGGRMGLRAYVCIQLGVPGGKSGCMFTPIPVELTSYEPETFGLKLLQKTVGVSPAHRPKTVPPMLDLAQISEASTKLQSLLDLILKYVDDVIAHKVTPDNAVGRQLLDLIHSVPHMTHEQFTQMFNANVRNLLLVITLSQLIKTQLQLNEKLTFLPTA
In the case of B1, the MAPPIT interaction score is 0.224 (inactive) with Eato, 3.45 (inactive) in the test with eIF3m (MAPPIT configuration: N-C), 5.78 (active) with eIF3m (MAPPIT configuration: N-N) and -0.504 (inactive) with pnr.

B2: Fkbp39 (protein)
chain: MSMFWGLNMKPERKYSQTIIKSFHISGVALDKGQEAKLYLAAEKQEYIVATVTKAIPQVALDLNFSKGDRIMFYTAGDASVSLLGYLHDIDSEDDEDDDQMTIENLLNSKAIKNSKKSEDDEDENESGEEDEEDTDDDSQIIEEYESFLENGEEEDDDDVDEDNEESGEEDEQDSDDSEAEEEQPKAKVAKLSPGASAKKSGKEQNGVAKKEEAKQQQKKKEKPEAKKEQPKAKEPAKQQPASKDPRTITGGVKIVDQVVGKGEEAKQGKRVSVYYIGRLQSNNKTFDSLLKGKPFKFALGGGEVIKGWDVGVAGMKVGGKRVITCPPHMAYGARGAPPKIGPNSTLVFEVELKAVH
Consider B2, for which the values for the MAPPIT interaction score with Fkbp39 (MAPPIT configuration: N-C) and with Fkbp39 (MAPPIT configuration: N-N) were 3.82 (active) and 2.59 ± 0.55, respectively.

B3: sigmar (protein)
chain: MADNVFKSHDIGLRAQKKILSRMATKNIAKTFIDGTTASLLDNLYRLCKMHTGNKAKAEKLIKNIIKIVIKIGVLHRNNQFSDEELQKAELFKRKFQNTQLSIISFYEVDFTFDLPYLQKSIAESQVALKSIVQPHLTEKSLGRIDEVFDFFGEEALLETAFRPDSPYREVMGKIVADINAAMETGDI
For the molecule B3, the MAPPIT interaction score with Fkbp12 was -0.294 (inactive).

B4: mgr (protein)
chain: MTGIMDSVEMPKLPENQKTFAGIPEAVFLEEIDTFMSQPENENCEKVLQRLDEQHGKYRFMACNLEARRRKLKSQIPDLERSLEMVNVLRKEDEERETQFLLSDQVFIKTLVPPTKTVYLWLGASVMLEYPLDEAEALLNQNITSAVGNLKSVEHDQDFLRDQITTTEVNMARVYNWGVKKRQAATKTTATTPS
Turning to B4, the MAPPIT interaction score with Elal is 0.515 (inactive).

B5: cnn (protein)
chain: MNSNRTSSSHNSRNLKILNASFDVPRPPGGGNSPLPSQGRSVRELEEQMSALRKENFNLKLRIYFLEEGQPGARADSSTESLSKQLIDAKIEIATLRKTVDVKMELLKDAARAISHHEELQRKADIDSQAIIDELQEQIHAYQMAESGGQPVENIAKTRKMLRLESEVQRLEEELVNIEARNVAARNELEFMLAERLESLTACEGKIQELAIKNSELVERLEKETASAESSNEAIDSLKVELEACRKENQDLVTSIRTLKHDMKRQVRSMKEAANTMDVQRQSILLLEATIKRKEKSCGSMQKNVLNYEALIAKLNAELETMRQQNVYFRELSENLQQKEVRQLDRGVAIVQPMRMTADAGRFVWQSGTIVAQEPLPLERQSAAATSNVSVSAVRLSSGPPPDQTYPVNGHDRAKYGLLQLFAAKLDWISAVPLALGHLALKIILLAMRLHSCLQNVHIPLRANRDLGAQLADKICELQEAQEKLKERERIHEQACRTIQKLMQKLSSQEKEIKKLNQENEQSANKENDCAKTVISPSSSGRSMSDNEASSQEMSTNLRVRYELKINEQEEKIKQLQTEVKKKTANLQNLVNKELWEKNREVERLTKLLANQQKTLPQISEESAGEADLQQSFTEAEYMRALERNKLLQRKVDVLFQRLADDQQNSAVIGQLRLELQQARTEVETADKWRLECVDVCSVLTNRLEELAGFLNSLLKHKDVLGVLAADRRNAMRKAVDRSLDLSKSLNMTLNITATSLADQSLAQLCNLSEILYTEGDASHKTFNSHEELHAATSMAPTVENLKAENKALKKELEKRRSSEGQRKERRSLPLPSQQFDNQSESEAWSEPDRKVSLARIGLDETSNSLAAPEQAISESESEGRTCATRQDRNRNSERIAQLEEQIAQKDERMLNVQCQMVELDNRYKQEQLRCLDITQQLEQLRAINEALTADLHAIGSHEEERMVELQRQLELKNQQIDQLKLAHSTLTADSQITEMELQALQQQMQEIEQLHADSVETLQSQLQKLKLDAVQQLEEHERLHREALERDWVALTTYQEQAQQLLELQRSLDYHQENEKELKQTLVENELATRALKKQLDESTLQASKAVMERTKAYNDKLQLEKRSEELRLQLEALKEEHQKLLQKRSNSSDVSQSGYTSEEVAVPMGPPSGQATTCKQAAAAVLGQRVNTSSPDLGIESDAGRISSVEVSNAQRAMLKTVEMKTEGSASPKAKSEESTSPDSKSNVATGAATVHDCAKVDLENAELRRKLIRTKRAFEDTYEKLRMANKAKAQVEKDIKNQILKTHNVLRNVRSNMENEL
B5: the MAPPIT interaction score with Fatp3 was -0.429 (inactive).

B6: EMC8-9 (protein)
chain: MCDYKVSERAYAKLIFHAAKYPHQAVNGLLLAEKTSKGSQVEIVDAIPLFHQCLYVTPMAEVALMLIDAHAEREGLVIAGYYAAPENFYDNQVDKTPAAKIADKIQENFKNACFVVVDNKLMTLQHDRAAIQVFNCPGDSGARWSKAKFTLSQASDTLEGVSLLLKRGAMRDLVDFDNHLDNPDKNWTNDFLNQPLNDLQKLY
In the case of B6, in the test with EMC2B, the MAPPIT interaction score was -4.28 (inactive).

B7: fog (protein)
chain: MSPPNCLLAVLALTVFIGANNALPITSRPIEGNVQRMVWEDWVNLDPEQRNLTKEKKITAKSIFTLPFRHCPQGHTLFNQLCIPQSNIDPTDLVKQELILAGGSNGSPPPPPIGDYDYGDDEESEEIVYDLSVIPTAMQDGLPPSVGTGDQALPSEDAPLKFNIFEKKFPTGTGEHEEMPLPPDMAAATYAKNISTTPETSTSITPTSTTTFAVPSVPSGEASNRIPGGVDLLAAPSDAFSTSTTLSMPTSNTTTTSNKDIGQVESIVLPADQEHDGLVHLVTSSLSDNDSDDSSTTLNGFNAEADLAQLLKVDAFWPVYDGSIELLPPLFSHRKVAPPLSADQDVKTKHAVDAAEKVGAELEEEVGEEEVTATDILPSEEDEYTTETATTTGDTTVAEASMDTSTATSTSGQSSPHPPEEPEIDERENRLVLIKSKVQPVQLTTTTSATATTAADVANSSSSTDRFHYQHFVEDESSTTTATPEPSSSTPGDPIEQSDMPASDNDNLMTNTIGGRGDDDDDGGHKATSEIHVQQELRLINELVKGKQRQQHQPQKQQLEPTSTEITSALTSTSTEDATTTTTTTTAYTNWSKVMPQLGQSTSETAATTETVATSGQVNEISLTATSASTEVKHFSITNRSYRNSKIIREDRLTVEPEGIVESAASTESAGTAATTPNSSSNPDGYTPLWWLPSIGWRLDRHLDGNGEDQSLLLRFFSTFRGSNTAATTR
On to B7, for which, in the test with GILT3, the MAPPIT interaction score is -0.488 (inactive).

B8: Smn (protein)
chain: MSDETNAAVWDDSLLVKTYDESVGLAREALARRLADSTNKREEENAAAAEEEAGEISATGGATSPEPVSFKVGDYARATYVDGVDYEGAVVSINEEKGTCVLRYLGYENEQEVLLVDLLPSWGKRVRREQFLIAKKDEDEQLSRPKASAGSHSKTPKSSRRSRISGGLVMPPMPPVPPMIVGQGDGAEQDFVAMLTAWYMSGYYTGLYQGKKEASTTSGKKKTPKK
As to B8, the MAPPIT interaction score with Gem2 is 6.28 (active); in the test with Smn, 6.24 (active).

B9: Membrin (protein)
chain: MESLYHQTNNVVKDIERDFQRLSQLSAQESLDVENGIQLKITQANANCDRLDVLLYKVPPSQRQSSKLRVDQLKYDLRHLQTSLQTARERRQRRMQEISEREQLLNHRFTANSAQPEETRLQLDYELQHHTQLGNAHRGVDDMIASGSGILESLISQRMTLGGAHKRIQAIGSTLGLSNHTMKLIERRLVEDRRIFIGGVVVTLLIIALIIYFLVL
Turning to B9, the MAPPIT interaction score with Eglp4 was 0.261 (inactive); in the test with Faf2, 2.2 (inactive); with RIC-3, -0.382 (inactive).

B10: me31B (protein)
chain: MMTEKLNSGHTNLTSKGIINDLQIAGNTSDDMGWKSKLKLPPKDNRFKTTDVTDTRGNEFEEFCLKRELLMGIFEKGWERPSPIQEAAIPIALSGKDVLARAKNGTGKTGAYCIPVLEQIDPTKDYIQALVMVPTRELALQTSQICIELAKHLDIRVMVTTGGTILKDDILRIYQKVQLIIATPGRILDLMDKKVADMSHCRILVLDEADKLLSLDFQGMLDHVILKLPKDPQILLFSATFPLTVKNFMEKHLREPYEINLMEELTLKGVTQYYAFVQERQKVHCLNTLFSKLQINQSIIFCNSTQRVELLAKKITELGYCCYYIHAKMAQAHRNRVFHDFRQGLCRNLVCSDLFTRGIDVQAVNVVINFDFPRMAETYLHRIGRSGRFGHLGIAINLITYEDRFDLHRIEKELGTEIKPIPKVIDPALYVANVGASVGDTCNNSDLNNSANEEGNVSK
As to B10, the figures for the MAPPIT interaction score with GILT1 and with Mad1 were 0.228 (inactive) and 0.203 (inactive), respectively.

B11: RpS20 (protein)
chain: MAAAPKDIEKPHVGDSASVHRIRITLTSRNVRSLENVCRDLINGAKNQNLRVKGPVRMPTKTLRITTRKTPCGEGSKTWDRFQMRIHKRIIDLHSPSEIVKKITSINIEPGVEVEVTIAN
Regarding B11, the MAPPIT interaction score with EndoB was 3.62 (active).

B12: Hn (protein)
chain: MYQRQVSFDKPTRVEDSAYIVEGVDIKEARNTCLLFSPKDSSLSSGALANILAIFKKHDINLVHIESRSSLRVPGYEFFVEADGKSGALGKAIEDVKEQCSYFNIISRDYKDNATAVPWFPRRIRDLDRFANQILSYGSELDADHPGFTDPEYRKRRKYFADIAYNYKHGEPLPHVDYTKEEIETWGIIFRNLTKLYKTHACREYNHVFPLLVDNCGFREDNIPQLEDVSNFLRDCTGFTLRPVAGLLSSRDFLAGLAFRVFHSTQYIRHPSKPMYTPEPDVCHELMGHVPLFADPAFAQFSQEIGLASLGAPDDYIEKLSTIFWFTVEYGVCRQEGELKAYGAGLLSSYGELEYCLTDKPQLKDFEPEVTGVTKYPITQFQPLYYVADSFETAKEKTIKFANSIPRPFGVRYNAYTQSVEVLDSKPQISNLMDNINSEFQILQNAVAKLRV
With B12, the results for the MAPPIT interaction score with Fer1HCH and with mino were 0.406 (inactive) and 0.808 (inactive), respectively.

B13: mats (protein)
chain: MDFLFGSRSSKTFKPKKNIPEGTHQYDLMKHAAATLGSGNLRNAVALPDGEDLNEWVAVNTVDFFNQINMLYGTITEFCTEETCGIMSAGPKYEYHWADGLTVKKPIKCSAPKYIDYLMTWVQDQLDDETLFPSKIGVPFPKNFHSSAKTILKRLFRVYAHIYHQHFTEVVTLGEEAHLNTSFKHFIFFVQEFNLIERRELAPLQELIDKLTAKDERQI
With B13, the MAPPIT interaction score in the test with FoxP is 1.25 (inactive).
